Pf growth 96h: Primary qHTS for delayed death inhibitors of the malarial parasite plastid, 96 hour incubation. Potency, µM (doses to about 28.7 µM), inactives show top-dose activity change, negative = inhibition, actives largely listed as inhibitors. P. falciparum luciferase reporter growth, 96 h. actives 6.9% (n = 320,000). AID 504834, 2011; also: potency is read from the fitted curve at half-maximal effect; % is scaled to controls: 0 for no effect and ±100 for the full control effect
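Erythrocytes infected with luciferase-expressing P. falciparum were dispensed at 2% hematocrit and 0.05% parasitemia (final), then incubated with compounds 96 hours at 37 C in 5% CO2. Luminescence after detection reagent addition reported growth.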
NS1 function inh: qHTS Assay for Inhibitors of Influenza NS1 Protein Function. Potency, µM (top dose mostly 46.1 µM), for inactives: at the top dose activity, positive = more growth. actives 0.4% (n = 270,000). AID 2326, 2010; calls by dose curve; also: potency is read from the fitted curve at half-maximal effect; actives are rising curves; nearly all actives have a fitted effect of over 50% in size
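In this qHTS, NS1 from influenza A is expressed in budding yeast, where it slows growth. Cells are switched from glucose to 2% galactose medium (pH 6.0, -URA), treated with compound, and growth recovery is read at OD600.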
FBPA Giardia inh: qHTS Assay for Inhibitors of Fructose-1,6-bisphosphate Aldolase from Giardia Lamblia; actives 0.71% (n = 290,000); purified Giardia FBPA; A8B2U2; Potency, µM (series often up to 59.6 µM), inactives show at the highest dose activity, negative = inhibition, actives largely listed as inhibitors; also: potency is read from the fitted curve at half-maximal effect; % is scaled to controls: 0 for no effect and ±100 for the full control effect; nearly all actives have a fitted effect of over 55% in size
Target sequence (A8B2U2 whole entry, looked up): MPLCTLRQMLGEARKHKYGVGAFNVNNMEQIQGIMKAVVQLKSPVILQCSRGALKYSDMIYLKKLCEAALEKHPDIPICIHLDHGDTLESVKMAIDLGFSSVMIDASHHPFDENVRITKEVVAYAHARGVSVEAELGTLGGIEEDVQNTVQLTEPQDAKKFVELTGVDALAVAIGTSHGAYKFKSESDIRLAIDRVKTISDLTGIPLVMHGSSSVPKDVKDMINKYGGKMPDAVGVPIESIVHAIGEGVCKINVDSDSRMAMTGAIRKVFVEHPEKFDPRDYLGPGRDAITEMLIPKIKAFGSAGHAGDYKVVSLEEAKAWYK
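Giardia FBPA (40 nM reagent) was preincubated 10 min at RT with compound (up to 57.5 uM final), then substrate plus GAPDH/TPI/NAD/arsenate coupling system with diaphorase/resazurin was added; resorufin fluorescence (525/598 nm) was read after 20 min.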
CHX counter: Cycloheximide Counterscreen for Small Molecule Inhibitors of Shiga Toxin | max response, % | AID 2314, 2010 | actives 12% (n = 300,000) | cell reporter, cycloheximide protein synthesis inhibition counterscreen; in the data active = max response mostly above about 13%, no sharp cut-off; inactive = mostly below about 14%; also: read at 38.3 µM for the half of the compounds with a filed dose; 0% is about no effect
Shiga inhibitor: A qHTS for Small Molecule Inhibitors of Shiga Toxin | Vero cells, Shiga toxin protein synthesis inhibition reporter | inhibition, % at 38.7 µM | actives 9.2% (n = 290,000); in the data active = inhibition mostly above about 28%, no sharp cut-off; inactive = mostly below about 43%; also: 0% is about no effect
Pf growth 48h: Primary qHTS for delayed death inhibitors of the malarial parasite plastid, 48 hour incubation | P. falciparum luciferase growth in erythrocytes, 48 h | Potency, µM (top dose mostly 28.7 µM), for the others: top-dose activity change, negative = inhibition, usual class: inhibitors | actives 5.9% (n = 310,000) | AID 504832, 2011; also: potency is read from the fitted curve at half-maximal effect; % is scaled to controls: 0 for no effect and ±100 for the full control effect
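Cell-based growth assay: transgenic P. falciparum expressing firefly luciferase, cultured in red cells within RPMI 1640 containing 0.5% w/v Albumax, 24 mM bicarbonate and gentamycin. A drop in luciferase activity indicates inhibition.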
Numbers without * were called inactive; ? = inconclusive; · = no result given; [ ] = another dose, or the depositor's remark. The list is not random: actives were taken first. Their share in the collection is about 21%. Unless noted, calls follow the shape of the dose curve; as a rule, active = well fitted curve in the direction sought with a large enough effect; inconclusive = small, poorly fitted or top-dose-only effect, or another doubt; inactive = no such curve, though single readings can be large; an effect the other way counts as inactive or inconclusive.

SMILES	Pf growth 96h	NS1 function inh	FBPA Giardia inh	CHX counter	Shiga inhibitor	Pf growth 48h
CC(C)C[C@H](NC(=O)OC(C)(C)C)c1n[nH]c(=S)n1N	18%	4%	?	1	28	-13%
C/C(N)=C(/C#N)C(=O)COC(=O)c1ccccc1C(=O)c1ccc(C)cc1	2%	·	-19%	3	15	-3%
CN1CCN(C(=O)c2cc3ccccc3[nH]2)CC1	?	13%	0%	-2	·	6%
CCOc1cccc(/C=N/NC(=O)c2ccc3c(c2)OCCO3)c1O	?	12%	·	29*	82*	?
O=C(N/N=C/c1cn(-c2ccccc2)nc1-c1cccnc1)c1ccccc1	?	·	3%	-1	5	?
O=C(CNC(=O)c1cccs1)Nc1cccc(S(=O)(=O)N2CCOCC2)c1	2%	·	·	·	·	-22%
COC(=O)c1sc(-c2ccc(C(C)(C)C)cc2)cc1NC(=O)COCC(=O)O	-18%	14%	9%	20*	44*	?
COc1cc(OC)c(OC)cc1CNC(=O)c1cc(S(=O)(=O)N2CCOCC2)ccc1F	-43%	·	·	·	·	?
CCOc1ccc(NS(=O)(=O)c2ccc(C(=O)N(C)Cc3cccc(OC)c3OC)cc2)cc1	?	-18%	·	5	14	-13%
COC(=O)N1C2CC3(C)C=C(C)OC1(C)C3c1ccccc12 (centres undefined)	·	·	5%[12.9 µM]	·	·	·
CCOc1ncccc1C(=O)OCc1cccc([N+](=O)[O-])c1	15%	·	1%	6	-17	17%
CCn1c(O)c(/C(C)=N/N2CCCCC2c2cccnc2)c(=O)[nH]c1=S (centres undefined)	13µM*	10%	0%	-5	-13	?
CC(C)NC[C@@H](O)c1ccc(O)c2ncccc12	·	-2%	·	·	·	·
Cc1ccc(CN=C(N)Nc2nc(C)cc(C)n2)cc1	15%	-4%	-4%	-7	-12	?
CN(C)CCCn1c(SCC(=O)N2c3ccccc3Sc3ccccc32)nc2ccccc2c1=O	4.1µM*	7%	7%	-9	-29	10µM*
O=C1c2ccccc2C(=O)c2c1ncn2-c1ccccc1	57%	18%	?	-1	-7	4.7µM*
CCc1cccc(C)c1NC(=O)CO/N=C(\C)c1cc2ccccc2o1	?	7%	4%	-2	19	?
Oc1ccc(NC(=S)N=Nc2c(O)[nH]c3ccccc23)cc1	37%	11%	3%	20	51*	-5%
COc1ccc(CNC(=O)C2CCC(=O)N(CC3CCCCC3)C2)cc1 (centres undefined)	2.3µM*	-2%	·	-5	-15	-7%
N/C(=N/OCc1cccc([N+](=O)[O-])c1)c1nonc1N	18%	-13%	-3%	7	17	21%
CCc1ccc(NC(=O)CS(=O)CC(=O)Nc2ccc(N3CCOCC3)cc2)cc1 (centres undefined)	-7%	0%	3%	-3	-14	9%
COc1ccc(-c2ccc([C@H]3[C@H]4C=CC[C@@H](C)[C@@H]4C(=O)N3Cc3ccccc3)c(F)c2)cc1	?	?	-1%	-5	2	12µM*
COc1ccc(CN(Cc2nc3ccccc3c(=O)[nH]2)C(=O)c2ccco2)cc1	-24%	-19%	-6%	5	27	-27%
CCOC(=O)c1c(N)sc2c1CCC1C(=O)N(C3CCCCC3)C(=O)C21 (centres undefined)	15µM*	-3%	-17%	32*	49	13µM*
CC(C)c1ccc(NC(=O)C(=O)C2C(=O)Nc3ccccc32)cc1 (centres undefined)	9%	5%	26%	9	-5	5%
COc1ccc(C)cc1NC(=O)n1ncc2cc(Cl)ccc21	3.3µM*	-3%	15%	4	2	11%
Cc1ccc(C(=O)/C=C\C(=O)c2ccc(C)cc2)cc1	-9%	-53%	3%	-2	5	18%
Cc1ccc(NC(=O)CCc2nnc3ccc(NCc4ccco4)nn23)cc1	?	6%	-7%	35*	18	?

Source: PubChem (National Center for Advancing Translational Sciences (NCATS))
